The results in this text go back to PubChem BioAssay.

Test [1] in a line: antimalarial activity against Dd2 strain (AID 2302;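 active = growth inhibition above 50% at the single 2 µM test dose, taken to imply half-maximal potency below 2 µM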;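 note: 0% = DMSO untreated growth and 100% = chloroquine plus artemisinin killed control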). Particulars: P. falciparum Dd2 in RBCs, LDH growth readout, 72 h; at 2 µM; stronger effect = higher value.
A short description of test [2]: HepG2 cytotoxicity, primary screen, cytotoxicity control for P. falciparum antimalarial project, cell-based, ATP luminescence (AID 2303;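 active = inhibition above 50%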;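 note: 0% = DMSO wells and 100% = digitonin-killed cells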). Conditions: HepG2 viability, 24-48 h, at 10 µM, stronger effect = higher value.
In test [3] the target is L-lactate dehydrogenase (Plasmodium falciparum (isolate CDC / Honduras)) (UniProt Q27743). Put plainly: PfLDH activity inhibition – cell lysate, 3D7 strain, counter-screen for P. falciparum growth inhibition project (AID 2304).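 Note: 0% = vehicle and 100% = reference inhibitor.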 Particulars: P. falciparum 3D7 crude extract, LDH APAD/NBT absorbance; at 2 µM; stronger effect = higher value.
Chain of L-lactate dehydrogenase (Plasmodium falciparum (isolate CDC / Honduras)) (Q27743 whole entry, looked up): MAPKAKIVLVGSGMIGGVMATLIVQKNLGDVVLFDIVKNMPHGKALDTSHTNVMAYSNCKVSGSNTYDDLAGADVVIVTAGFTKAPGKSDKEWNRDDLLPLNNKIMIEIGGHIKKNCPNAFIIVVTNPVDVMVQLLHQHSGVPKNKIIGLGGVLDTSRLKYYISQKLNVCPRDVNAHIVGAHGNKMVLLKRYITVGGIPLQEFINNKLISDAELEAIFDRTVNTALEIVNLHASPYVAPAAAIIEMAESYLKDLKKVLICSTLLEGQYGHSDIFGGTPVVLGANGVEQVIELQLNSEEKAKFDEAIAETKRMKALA
Test [4] can be described thus: inhibition of 3D7 malaria parasite growth – strain 3D7 (AID 2306).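 Note: 0% = DMSO wells and 100% = chloroquine plus artemisinin control wells.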 Particulars: P. falciparum 3D7 erythrocytic growth, LDH absorbance, 72 h; at 2 µM; stronger effect = higher value.
The target in test [5] is Calcium-dependent protein kinase 1 (Plasmodium falciparum (isolate 3D7)) (UniProt P62344). Nature of the test: PfCDPK1 kinase inhibitors, biochemical, TCAMS library (AID 1159585; cut-off not given, nearly all actives have IC50 up to about 0.98 µM;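 note: inhibitors leave more ATP so luminescence rises with inhibition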). Particulars: recombinant PfCDPK1, Kinase-Glo ATP depletion luminescence.
Chain of Calcium-dependent protein kinase 1 (Plasmodium falciparum (isolate 3D7)) (P62344 whole entry, looked up): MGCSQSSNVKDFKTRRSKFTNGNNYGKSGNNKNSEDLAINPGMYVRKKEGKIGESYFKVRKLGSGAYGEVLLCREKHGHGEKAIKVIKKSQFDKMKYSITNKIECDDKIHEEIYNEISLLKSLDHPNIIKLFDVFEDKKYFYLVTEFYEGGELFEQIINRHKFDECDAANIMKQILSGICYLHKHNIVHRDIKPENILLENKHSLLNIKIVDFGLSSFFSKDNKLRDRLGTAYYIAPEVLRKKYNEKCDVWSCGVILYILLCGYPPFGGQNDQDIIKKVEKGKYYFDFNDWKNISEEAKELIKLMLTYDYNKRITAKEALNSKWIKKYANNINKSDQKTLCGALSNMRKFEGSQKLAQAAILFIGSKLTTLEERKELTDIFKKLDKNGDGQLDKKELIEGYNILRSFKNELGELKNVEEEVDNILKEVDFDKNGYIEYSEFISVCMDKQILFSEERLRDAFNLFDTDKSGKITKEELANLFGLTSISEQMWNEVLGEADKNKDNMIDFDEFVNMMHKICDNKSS
Test [6] concerns the target Plasmodium falciparum protein kinase 6 (PK6, PF3D7_1337100) (UniProt Q8IDW1). Nature of the test: PfPK6 kinase inhibitors, biochemical, TCAMS library (AID 1159586). Conditions: recombinant PfPK6, Kinase-Glo ATP depletion luminescence.
The target of test [7] is Protein kinase 7 (PK7), Plasmodium falciparum 3D7 (PF3D7_0213400) (UniProt Q7YTF7). Nature of the test: inhibition of Plasmodium PK7 catalytic activity – biochemical, TCAMS antimalarial set, Kinase-Glo luminescence (AID 1159587). Particulars: recombinant PfPK7, Kinase-Glo ATP depletion luminescence.
Chain of Protein kinase 7 (PK7), Plasmodium falciparum 3D7 (PF3D7_0213400) (Q7YTF7 1-343): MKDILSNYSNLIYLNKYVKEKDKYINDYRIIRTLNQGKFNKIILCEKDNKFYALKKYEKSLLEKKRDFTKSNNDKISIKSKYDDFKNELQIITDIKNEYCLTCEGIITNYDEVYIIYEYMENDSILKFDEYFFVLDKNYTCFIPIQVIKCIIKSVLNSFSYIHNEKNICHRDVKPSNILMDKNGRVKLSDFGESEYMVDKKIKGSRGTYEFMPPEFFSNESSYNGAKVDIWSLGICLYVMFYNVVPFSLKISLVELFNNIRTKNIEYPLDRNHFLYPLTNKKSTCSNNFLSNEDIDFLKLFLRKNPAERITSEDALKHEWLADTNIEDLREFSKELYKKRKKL
The target of test [8] is Calcium-dependent protein kinase 4 (Plasmodium falciparum (isolate 3D7)) (UniProt Q8IBS5). Nature of the test: PfCDPK4 kinase inhibitors, biochemical, TCAMS library (AID 1159588; cut-off not given, nearly all actives have IC50 up to about 0.91 µM). Conditions: recombinant PfCDPK4, Kinase-Glo ATP depletion luminescence.
Chain of Calcium-dependent protein kinase 4 (Plasmodium falciparum (isolate 3D7)) (Q8IBS5 whole entry, looked up): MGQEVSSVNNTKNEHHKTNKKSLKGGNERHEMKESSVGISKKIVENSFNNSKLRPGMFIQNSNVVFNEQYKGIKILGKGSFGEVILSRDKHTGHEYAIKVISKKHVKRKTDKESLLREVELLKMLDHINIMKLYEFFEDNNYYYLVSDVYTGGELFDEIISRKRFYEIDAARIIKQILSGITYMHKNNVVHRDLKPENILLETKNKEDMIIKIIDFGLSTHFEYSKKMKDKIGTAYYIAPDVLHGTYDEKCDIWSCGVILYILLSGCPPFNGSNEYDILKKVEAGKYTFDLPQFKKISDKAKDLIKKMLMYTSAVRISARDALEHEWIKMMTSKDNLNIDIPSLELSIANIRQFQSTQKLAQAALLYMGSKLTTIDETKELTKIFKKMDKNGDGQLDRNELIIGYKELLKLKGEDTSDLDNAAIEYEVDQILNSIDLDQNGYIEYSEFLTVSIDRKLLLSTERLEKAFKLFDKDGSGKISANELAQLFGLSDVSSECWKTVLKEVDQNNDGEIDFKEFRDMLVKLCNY

A number with no mark means an inactive call. For some of these results: Entries with a potency or affinity are not part of this list. The source made the active and inactive calls. Unless noted, the rule behind the calls is not given here.

Chain of Plasmodium falciparum protein kinase 6 (PK6, PF3D7_1337100) (Q8IDW1 1-305): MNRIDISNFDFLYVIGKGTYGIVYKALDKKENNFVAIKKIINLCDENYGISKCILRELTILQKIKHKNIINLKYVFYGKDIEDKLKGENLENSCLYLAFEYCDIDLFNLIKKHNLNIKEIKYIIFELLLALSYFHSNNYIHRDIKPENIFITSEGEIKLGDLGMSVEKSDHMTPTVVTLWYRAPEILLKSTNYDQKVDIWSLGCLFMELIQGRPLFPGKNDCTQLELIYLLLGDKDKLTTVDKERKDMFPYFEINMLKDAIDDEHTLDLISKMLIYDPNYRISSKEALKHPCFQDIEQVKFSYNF

Regarding `CCN1CCC(N(Cc2ccc(-c3ccc(C(F)(F)F)cc3)cc2)C(=O)Cn2c(CCc3cccc(F)c3F)cc(=O)c3c2CCCC3)CC1`, the figures for the growth inhibition in test [1] and in test [4] were 96% (active) and 100% (active), respectively. For the same compound, the values for the inhibition in test [2] and in test [3] were 55% (active) and 0%, respectively. For the same compound, the result in test [5], in test [6], in test [7] and in test [8] was inactive.
In the case of `CCOC(=O)NC1=NC(C)(C)N(OCCCOc2ccc(C)cc2C)C(NC(=O)OCC)=N1`, the results for the growth inhibition in test [1] and in test [4] were 98% (active) and 95% (active), respectively. The results for the inhibition in test [2] and in test [3] were 63% (active) and 7%, respectively. In addition, the result in test [5], in test [6], in test [7] and in test [8] was inactive.
For the compound `OC(CNc1ccnc(Nc2cccc(CCN3CCOCC3)c2)n1)c1ccccc1` (stereo not given), the growth inhibition is 14% in test [1] and 102% (active) in test [4]. Besides, the inhibition is 34% in test [2] and -1% in test [3]. For the same compound, the result in test [5], in test [6], in test [7] and in test [8] was inactive.
For `FC(F)(F)c1cccnc1N1CCC(Nc2nc3ccc(Cl)cc3[nH]2)CC1`, the values for the growth inhibition in test [1] and in test [4] were 39% and 93% (active), respectively. Also, the inhibition is 32% in test [2] and -2% in test [3]. The outcome in test [5], in test [6], in test [7] and in test [8] was inactive.
Regarding `Oc1c(CN2CCCC(C(F)(F)F)C2)cc(Cl)c2ccccc12` (stereo not given), the growth inhibition was 53% (active) in test [1] and 94% (active) in test [4]. In addition, the inhibition is 23% in test [2] and 4% in test [3]. The result in test [5], in test [6], in test [7] and in test [8] was inactive.
As for `O=C(CCn1cncn1)N1CCCC(c2[nH]c3ccccc3c2-c2ccncc2)C1` (stereo not given), the figures for the growth inhibition in test [1] and in test [4] were 79% (active) and 97% (active), respectively. Moreover, the inhibition in test [2] was 1%; in test [3], -1%. The result in test [5], in test [6], in test [7] and in test [8] was inactive.
Turning to `N=C1C=C(N)C(=O)c2ccccc21`, the growth inhibition is 85% (active) in test [1] and 81% (active) in test [4]. In addition, the inhibition in test [2] was 99% (active); in test [3] it was -2%. Further, the result in test [5], in test [6], in test [7] and in test [8] was inactive.
Turning to `CCN(CC)C(=NCCCCCCN=C(/N=C(/N)Nc1ccc(C)cc1)N(CC)CC)/N=C(/N)Nc1ccc(C)cc1`, the growth inhibition was 98% (active) in test [1] and 97% (active) in test [4]. Also, the inhibition in test [2] is 10%; in test [3] it was -3%. Moreover, the result in test [5], in test [6], in test [7] and in test [8] was inactive.
Take `CCOc1ccc2nc(C)cc(NN=Cc3ccccc3[N+](=O)[O-])c2c1`: the growth inhibition in test [1] is 99% (active); in test [4], 101% (active). Also, the results for the inhibition in test [2] and in test [3] were 91% (active) and -5%, respectively. The result in test [5], in test [6], in test [7] and in test [8] was inactive.
On to `Cc1cc(C(=O)NCc2ccc(-c3c(C)noc3C)cc2)n(-c2ccc(Cl)cc2)n1`, for which the growth inhibition is 98% (active) in test [1] and 100% (active) in test [4]. For the same compound, the inhibition in test [2] was -1%; in test [3], 3%. For the same compound, the result in test [5], in test [6], in test [7] and in test [8] was inactive.
Regarding `Cc1cccc2[nH]c(-c3ccc(-c4ccc(CN5CCC(N)C5)cc4)s3)nc12` (stereo not given), the growth inhibition in test [1] is 98% (active); in test [4] it was 100% (active). Also, the inhibition in test [2] is 21%; in test [3], -11%. Moreover, the outcome in test [5], in test [6], in test [7] and in test [8] was inactive.
Turning to `CCN(CCO)CCc1cccc(Nc2nccc(-c3c(-c4ccc(NC(=O)N(CC)CC)cc4)nn4ccccc34)n2)c1`, the values for the growth inhibition in test [1] and in test [4] were 95% (active) and 101% (active), respectively. For the same compound, the inhibition in test [2] was 46%; in test [3] it was 2%. The outcome in test [5], in test [6], in test [7] and in test [8] was inactive.
`Fc1ccc([C@H]2N=C(SCCSC3=N[C@H](c4ccc(F)cc4)[C@H](c4ccc(F)cc4)N3)N[C@H]2c2ccc(F)cc2)cc1`: the growth inhibition in test [1] is 69% (active); in test [4], 99% (active). The inhibition in test [2] was 18%; in test [3], -5%. Further, the result in test [5], in test [6], in test [7] and in test [8] was inactive.
Consider `CCn1c(-c2nonc2N)nc2cnc(Oc3cccc(NC(=O)c4ccc(OCCN5CCCC5)cc4)c3)cc21`, for which the growth inhibition in test [1] was 1%; in test [4], 92% (active). Further, the inhibition in test [2] was 25%; in test [3] it was 2%. Moreover, the result in test [5], in test [6], in test [7] and in test [8] was inactive.
Regarding `Clc1ccc(CCNCCCCCCNCCc2ccc3c(c2)OCO3)cc1`, the growth inhibition in test [1] was 11%; in test [4], 91% (active). Moreover, the results for the inhibition in test [2] and in test [3] were 23% and 7%, respectively. Also, the result in test [5], in test [6], in test [7] and in test [8] was inactive.
Consider `CCOc1ccc(-c2nonc2NC(=O)c2ccc(Cl)cc2)cc1OCC`, for which the growth inhibition in test [1] is 47%; in test [4], 94% (active). The inhibition is 28% in test [2] and -2% in test [3]. The outcome in test [5], in test [6], in test [7] and in test [8] was inactive.
`O=C(NC1CCCCC1)N(Cc1ccc(-c2ccc(CNCc3ccc4c(c3)OCO4)cc2)cc1)C1CCN(Cc2ccccc2)CC1`: the growth inhibition was 72% (active) in test [1] and 102% (active) in test [4]. Moreover, the inhibition was 28% in test [2] and -2% in test [3]. Moreover, the outcome in test [5], in test [6], in test [7] and in test [8] was inactive.
For the compound `CCN(CCCN1CCCCC1)c1cc(C)nc(Nc2cc(C(F)(F)F)ccc2C)n1`, the growth inhibition in test [1] is 41%; in test [4], 96% (active). Moreover, the inhibition is 35% in test [2] and -2% in test [3]. Besides, the outcome in test [5], in test [6], in test [7] and in test [8] was inactive.
As to `CC1=C(C(=O)Nc2cc3cn[nH]c3cc2F)C(c2cccc(O)c2F)CC(=O)N1` (stereo not given), the results for the growth inhibition in test [1] and in test [4] were 98% (active) and 97% (active), respectively. The inhibition in test [2] is 1%; in test [3] it was -2%. In addition, the outcome in test [5], in test [6], in test [7] and in test [8] was inactive.
`CC(C)c1ccc(CN2CCC(NC(=O)c3ccc(-c4cccc(Cl)c4)s3)CC2)cc1`: the growth inhibition in test [1] is 6%; in test [4], 82% (active). The inhibition in test [2] was 50% (active); in test [3], 3%. In addition, the outcome in test [5], in test [6], in test [7] and in test [8] was inactive.
